PABP FP inh: blocks human PABP binding to poly(A) RNA; actives 1% (n = 290,000); fluorescence polarization; AID 2014; inhibition, % at 35 µM; P11940;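 note: calls also rest on retests at 20 µM and on dose response follow-up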
eIF4E 4G PPI: blocks eIF4E binding to eIF4G; P63073+Q04637; TR-FRET eIF4E-eIF4GI(517-606) binding, 2 h; inhibition, % at 21.7 µM; actives 0.37% (n = 220,000); AID 782;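 active = inhibition above about 30%, limit read from the data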;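 note: 0% = full FRET control wells and 100% = background wells lacking eIF4GI fragment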
eIF4H inh: inhibitors of RNA binding by human eIF4H; Q15056; eIF4H fluorescence polarization binding assay; inhibition, % at 35 µM; actives 0.94% (n = 290,000); AID 2012;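 note: calls also rest on retests at 20 µM and on dose response follow-up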
PABP1 MLLE inh: inhibitors of microRNA-mediated deadenylation, human PABP1 MLLE binding; P11940; GST-MLLE / FITC-PAM2 fluorescence polarization; inhibition, % at 20 µM; actives 0.36% (n = 360,000); in the data active = inhibition above about 35%, passing the limit was not always enough;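 note: plate controls were DMSO wells with GST-MLLE for no effect and wells lacking GST-MLLE protein for full effect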
PERK inh: human PERK inhibition, primary cell-based screen. Q9NZJ5. CHO PERK-DD fusion, SEAP luminescence translation reporter. inhibition, % at 5.6 µM. actives 0.17% (n = 220,000). AID 1416;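 active = inhibition above the mean inhibition of all tested compounds plus 3 SD, set separately per screening campaign, cut at about 2.9% in these data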;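 note: PERK kinase domain activated by AP20187 dimerizer at 100 nM; 0% = DMSO with dimerizer and 100% = rapamycin at 8.4 µM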
M18AAP inhibitor: blocks P. falciparum M18 aspartyl aminopeptidase; recombinant PfM18AAP, H-Glu-NHMec fluorogenic cleavage; inhibition, % at 7.35 µM; actives 1.2% (n = 290,000);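 active = inhibition above the campaign mean inhibition over all tested compounds plus 3 SD, cut at about 28% in these data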;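 note: 0% = plate median of test compound wells and 100% = 2 mM ZnCl2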
* marks the source's active call; other numbers are inactive results; ? = inconclusive; · = no result shown; + = active, no number. Compounds with a hit are over-represented: about 2.4% of the library has one in this group of screens. Unless noted, the rule behind the calls is not given here.

SMILES	PABP FP inh	eIF4E 4G PPI	eIF4H inh	PABP1 MLLE inh	PERK inh	M18AAP inhibitor
CCC(C(=O)OCC(=O)c1ccc(OC)cc1OC)c1ccccc1 (stereo unspecified)	·	·	·	-6	·	·
COc1ccc(NC(=S)N2CCN(c3ncccn3)CC2)c(OC)c1	0	-4	-7	-55	0	26
CN(Cc1ccccc1)C(=O)C1CCN(S(=O)(=O)c2ccc3nc4c(c(C(=O)O)c3c2)CCCC4)CC1	35	·	66*	-6	·	11
O=S(=O)(c1ccc(-c2n[nH]c(=S)o2)cc1)N1CCCCC1	21	·	17	-95	·	5
CCOc1ccccc1N1CCN(Cc2cc3c(cc2[N+](=O)[O-])OCO3)CC1	56	·	-3	3	·	6
O=C(CCNC(=O)C1CCN(S(=O)(=O)c2ccc(F)cc2)CC1)NCc1ccc(Cl)cc1	·	·	·	1	·	-4
FC(F)(F)c1cccc(-c2nc3nc(Cl)c(Cl)nc3[nH]2)c1	32*	-7	?	-29	0	-8
O=C(CSc1ccc2ccccc2n1)NCCCN1CCCC1=O	·	·	·	6	·	·
C#Cc1ccc([C@@H]2C=C(C(=O)NC3CC3)O[C@H](OCCCCO)C2)cc1	-10	97*	-8	-1	·	·
O=C(CSc1nnc(-c2ccccc2)c(-c2ccccc2)n1)NCc1ccco1	0	4	3	10	0	14
CC(CS(=O)(=O)c1ccc2c(c1)NC(=O)CS2)C(=O)NCc1ccccc1Cl (stereo unspecified)	25*	·	67	-28	·	5
Fc1ccc(-[n+]2nc(Nc3ccccc3)sc2-c2cccc(Cl)c2Cl)cc1	17	·	-8	50*	·	4
Cc1ccc(NC(=O)c2cc3ccccc3oc2=O)cc1S(=O)(=O)N(C)C	64*	0	0	5	0	-15
CCCC(C)NC(=O)COc1ccc(S(=O)(=O)N2CCCC2)cc1 (stereo unspecified)	0	-1	5	-4	0	0
CC(=O)Nc1ccc(S(=O)(=O)NC2CC(=O)N(c3ccc4c(c3)OCCO4)C2)cc1 (stereo unspecified)	·	·	·	-7	·	·
Cc1nc(CCNC(=O)CC2C(=O)NCCN2Cc2ccccc2)sc1C (stereo unspecified)	14	·	7	38*	·	1
COc1cc(-c2c(C#N)c(N)nc3c2c(C)nn3-c2ccc(C)c(C)c2)cc(OC)c1OC	20	15	16	-12	-1	1
Cc1ccc(-c2cc(C(=O)N3CCCCC3)c3ccccc3n2)cc1C	-5	·	2	-20	·	-2
CCN(CC)S(=O)(=O)c1ccc(C(=O)NCc2ccc3c(c2)cc(C)n3C)cc1	2	-5	20	46*	0	-6
Cc1ccc(S(=O)(=O)c2nc(S(=O)(=O)c3ccc(C)cc3)c(N3CCN(CCO)CC3)s2)cc1	1	·	-9	-13	·	-2
Oc1ccccc1C1Nc2cccc3cccc(c23)N1	72*	13	95*	0	1	1
CN(C)CCOC(=O)c1ccc2c(c1)S(=O)(=O)c1ccccc1C2=O	-8	35*	-3	10	1	4
CCn1c(-c2ccc(OC)c(OC)c2)n[nH]c1=S	-16	-4	-9	-18	1	2
Cc1nnc(N/N=C/c2c[nH]c3ccccc23)[nH]c1=O	7	-20	-2	2	3	29*
NC1=C(Br)C(=O)c2ncccc2C1=O	·	·	·	39*	·	·
SMILES	PABP FP inh	eIF4E 4G PPI	eIF4H inh	PABP1 MLLE inh	PERK inh	M18AAP inhibitor
O=C(Nc1ccc(F)cc1)C1=CC(=O)N2CCN=C2S1	-3	0	0	·	1	29*
O=C(N/N=C/c1ccc([N+](=O)[O-])o1)c1ccccc1NS(=O)(=O)c1cccs1	47*	-2	76	-2	2	10
Cc1[nH]c(=S)c(C#N)c(-c2ccccc2)c1C(=O)Nc1ccccc1	3	32*	-8	4	0	28*
C=CCn1c(SC(C)C#N)nc2sc(CC)cc2c1=O (stereo unspecified)	16	0	-5	-3	1	-2
O=C(Nn1c(O)c(C=C2N=c3ccccc3=N2)sc1=S)c1ccc(Cl)cc1	24	-1	23	-77	0	25
CCOc1ccccc1NC(=O)C1COc2ccccc2O1 (stereo unspecified)	8	·	-3	-4	·	5
COc1ccccc1-n1c(N)c(C(N)=O)sc1=S	-9	12	1	41*	0	12
O=C(N/N=C\c1ccc([N+](=O)[O-])o1)c1cncc(Br)c1	54*	-5	71*	-2	1	14
CC1CCc2c(sc(NC(=O)c3ccc(Cn4cc([N+](=O)[O-])cn4)o3)c2C#N)C1 (stereo unspecified)	22*	12	76*	2	0	1
Cc1ccc2nc(CSc3nnc(Nc4ccccc4F)s3)cc(=O)n2c1	+	0	70*	-8	0	-3
CCOc1ccc(/C=c2\sc3nc(-c4ccco4)nn3c2=O)cc1OCC	-6	-19	33	43*	0	5
COc1ccc(NC(=O)C(=O)N2N=C3CCCCC3C2(O)C(F)(F)F)cc1 (stereo unspecified)	43	3	-5	-99	1	5
Cc1ccc(S(=O)(=O)N(CC(=O)O)Cc2ccco2)cc1	21*	-10	71*	13	1	-13
CC(=NO)c1ccc2c(c1)C(=NO)c1ccccc1-2	·	·	·	-20	·	·
OC[C@H]1O[C@@H](c2nc(-c3ccc(Br)cc3)no2)C[C@@H]1O	·	·	·	0	·	·
O=C(CSc1nc(O)c(Cc2ccccc2)c(=O)[nH]1)c1ccccc1	5	-7	5	41*	-1	0
Cc1cc(=O)[nH]c(SCC(=O)NC(C)C2CC3CCC2C3)c1C#N (stereo unspecified)	79*	3	3.3*	-1	1	3
O=C(CN1C(=O)c2ccccc2C1=O)Oc1ccc(F)cc1	3	·	0	·	·	6
N#C/C(=N\Nc1cccc2ccccc12)c1nnc2n1CCCCC2	+	0	86*	1	0	-6
O=C(c1cccc(OC(F)F)c1)N1CCN(c2ncccn2)CC1	-6	-1	6	13	0	-2
Brc1cccc(C2Nc3cccc4cccc(c34)N2)c1	19	·	46	14	·	24
COc1ccc(CCNS(=O)(=O)c2cc(C(=O)O)c(Cl)cc2Cl)cc1	-22	1	-2	-2	1	-4
CC(C)Oc1ccc(CN2CCC2(C)C(=O)Nc2cccc(Oc3ccccc3)c2)cc1 (stereo unspecified)	·	·	·	6	·	·
COC(=O)c1ccccc1NC(=S)NC(=O)c1ccc2c(c1)OCO2	-2	·	-5	42*	·	0
O=C(CSC1=NCCS1)Nc1ccccc1F	0	-1	-1	43*	1	-6
COc1cc([N+](=O)[O-])ccc1-c1ccc(/C=N/NC(=O)OC(C)(C)C)o1	5	-4	37	-28	-1	6
COc1cc(SSc2cc(OC)cc([N+](=O)[O-])c2N)c(N)c([N+](=O)[O-])c1	14	16	12	31	-1	31*

From PubChem BioAssay
